This is a sample that favours compounds with a hit; in the whole collection about 4.3% have one here.
rCAG binder: binders of r(CAG) RNA repeats, primary screen, biochemical, fluorescence; inhibition, % at 3 µM; r(CAG) RNA repeat, TO-PRO-1 dye displacement fluorescence; AID 651821, 2012; actives 1.3% (n = 370,000);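 active = inhibition above the plate cutoff, the mean of all test compounds on that plate plus 3 SD, cut at about 35% in these data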;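 note: higher means more dye released from RNA so lower well fluorescence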
FAS-TE inh: FAS thioesterase domain inhibitors, primary screen, biochemical, fluorescence intensity, uHTS; Fatty acid synthase (Homo sapiens), P49327; recombinant FAS-TE, OMFH fluorogenic substrate, fluorescence endpoint; inhibition, % at 15 µM; actives 0.67% (n = 360,000); AID 602261, 2012;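 active = compounds whose normalised, plate-corrected inhibition of enzyme fluorescence in the single-dose primary screen is 50% or more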
NadD block: inhibitors of S. aureus NadD, primary screen, biochemical, colorimetric, uHTS. Nicotinate-nucleotide adenylyltransferase NadD (Staphylococcus aureus N315). purified NadD enzyme, colorimetric absorbance read-out. inhibition, % at 20 µM. actives 0.78% (n = 360,000); in the data active = inhibition above about 26%
GRIN3A LBD mod: binders of NR3A ligand-binding domain, primary screen, biophysical, differential scanning fluorimetry, uHTS; Glutamate receptor ionotropic, NMDA 3A (GRIN3A) ligand-binding domain; NR3A LBD differential scanning fluorimetry, Tm shift; 0% = protein alone, 100% = glycine-bound protein; Tm shift relative to glycine control, % at 25 µM; actives 2.5% (n = 340,000); AID 1259313, 2017;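 active = melting temperature shift of at least 10% of the positive control shift, at one fixed dose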
FAS-TE inh conf: FAS thioesterase domain inhibitors, confirmation, biochemical, fluorescence intensity, single concentration. shares compounds with FAS-TE inh. recombinant FAS-TE, OMFH fluorogenic substrate. inhibition, % at 15 µM. actives 45% (n = 2,300). AID 624325, 2012;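 active = compounds inhibiting the enzyme by at least 50% at 15 µM in any one of the replicates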
A number is an active result; . = inactive; / = no result shown.

SMILES	rCAG binder	FAS-TE inh	NadD block	GRIN3A LBD mod	FAS-TE inh conf
COc1cc(NC(=O)CCC2CCCC2)cc(-n2cnnn2)c1	.	60	.	.	.
Cc1cn(C2OC(COC(=O)c3ccccc3)C(OC(=O)c3ccccc3)C2OC(=O)c2ccccc2)c(=O)[nH]c1=O (stereo unspecified)	.	87	.	.	.
Cc1ccc(C)c(C(=O)COC(=O)c2cc([N+](=O)[O-])ccc2NCCO)c1	.	62	.	.	.
COc1ccc(CNC(=O)/C=C/c2cc([N+](=O)[O-])ccc2OC(F)F)cc1	.	82	.	.	65
FC(F)C(F)(F)c1cc(-c2ccc(Cl)cc2)n[nH]1	.	.	.	.	/
C=C(C)Cn1c(SCC(=O)N/N=C(\C)c2ccc(Br)cc2)nnc1-c1ccc(Br)cc1	.	/	/	/	/
CC(C)C[C@H]1CN([C@@H](Cc2ccc(O)cc2)CN2CCC[C@@H]2CN2C(=S)NC[C@@H]2Cc2ccccc2)C(=S)N1CC1CCCCCC1	.	.	.	/	/
Cc1ccc(C(=O)Nc2cccc(S(=O)(=O)N3CCCCC3)c2)cc1[N+](=O)[O-]	.	53	.	.	.
CCOC(=O)[C@@]12CCC3=C1N(CCC3)C(=O)[C@H](CC(=O)NCCc1ccccc1OC)C2	.	/	/	/	/
C=C[C@@H]1c2cc(C)ccc2N(S(=O)(=O)c2ccc(C)cc2)[C@H](c2ccc(OC(C)=O)cc2)C1(C#N)C#N	.	52	.	.	.
COc1cccc(NC(=O)CN2C(=O)CSc3ccc(S(=O)(=O)N4CCC(C)CC4)cc32)c1	.	65	.	.	72
Cc1cccc(C2Nc3ccccc3C(=O)N2NC(=O)c2ccc([N+](=O)[O-])cc2)n1 (stereo unspecified)	.	53	.	.	62
c1ccc(C2Nc3cccc4cccc(c34)N2)cc1	.	.	.	.	/
Cc1[nH]c2ccccc2c1/C=C/c1nc2ccccc2c(=O)n1-c1cccc([N+](=O)[O-])c1	.	.	.	.	/
COc1ccc(NC(=O)c2ccccc2)cc1	.	.	.	.	/
O=C1c2ccc(-c3ccc(F)cc3OCc3ccccc3)cc2S(=O)(=O)c2cccc(C(=O)N3CCCC3)c21	/	61.7	.	.	.
COc1ccc(/C=C/C(=O)Nc2cc(S(=O)(=O)N3CCCCC3)ccc2N2CCCCC2)cc1OC	.	90	.	.	.
CCO/N=C(\C)c1c(O)cc(C(C)C)n(-c2ccccc2)c1=O	.	.	.	.	/
N#Cc1cccc(CNCC(=O)N2CCC3(CC2)OCCO3)c1	.	/	/	/	/
CCCN1C(=O)/C(=C/c2ccc(N3CCOCC3)cc2)NC1=S	.	.	.	.	/
CN(CCO)C(=O)c1nc[nH]c1C(=O)N1CCN(c2ccccc2)CC1	.	/	/	/	/
O=[N+]([O-])c1ccc(NC(=S)NCCc2ccccc2)cc1	.	53	.	35	38
CC1(c2nnnn2-c2ccc3c(c2)OCCO3)CSCC(=O)N1CCc1c[nH]c2ccccc12 (stereo unspecified)	.	/	/	/	/
COc1ccc(S(=O)(=O)Nc2ccccc2Cl)cc1NC(C)=O	.	.	.	.	/
CCC(=O)N1CCc2cc(Br)c(S(=O)(=O)NCCCN(C)Cc3ccccc3)cc21	.	/	/	/	/
SMILES	rCAG binder	FAS-TE inh	NadD block	GRIN3A LBD mod	FAS-TE inh conf
Cc1cc(C)c2[nH]c(=O)c(CN(Cc3cccs3)C(=S)NCc3ccco3)cc2c1	.	62	.	.	.
COc1ccc(Cl)cc1NC(=O)CN(C)C(=O)c1sc2ccccc2c1Cl	.	51	.	.	.
Cc1ccc(C(c2ccc(C)o2)c2cccc([N+](=O)[O-])c2O)o1	.	.	.	.	/
CCN(CC)C(=O)CSC1=N/C(=C/c2ccco2)C(=O)N1c1ccc(OC)c(Cl)c1	.	.	.	.	/
COc1cccc(/C=C/C(=O)OCC(=O)NCCNC(=O)COC(=O)/C=C/c2cccc(OC)c2)c1	.	.	.	.	/
CCOC(=O)c1c(NC(=O)c2ccco2)sc2c1CCCCC2	.	.	.	/	/
Cc1cccc(COCC(CC(C)C)N2CCN(C(=O)c3ccc(C(C)(C)C)cc3)CCC2=O)c1 (stereo unspecified)	.	58.6	.	.	56.4
Cc1nc(SCc2nc3ccc(Cl)cc3[nH]2)c2oc3ccccc3c2n1	.	.	.	.	/
O=[N+]([O-])c1cccnc1NCCc1c[nH]c2ccccc12	.	.	.	.	/
O[C@H](COc1ccc(Cl)cc1)CN1CCC(C(O)(c2ccccc2)c2ccccc2)CC1	.	/	/	/	/
Cc1nc(-c2cccc(NC(=O)c3cccs3)c2)cs1	.	.	.	.	/
CCC(=O)N1c2ccc(S(=O)(=O)N3CCN(c4ccc([N+](=O)[O-])cc4)CC3)cc2CC1C (stereo unspecified)	.	64	.	.	.
COC(=O)[C@]12CCCCC=C1N(Cc1ccc(OC)cc1)C(=O)[C@@H]2CC(=O)NCC1CCCCC1	.	/	/	/	/
CC(=O)N1N=C(c2cccc([N+](=O)[O-])c2)OC1c1ccc(Br)cc1 (stereo unspecified)	.	50.8	.	.	.
Cc1csc(NC(=O)CCNC(=O)c2ccc([N+](=O)[O-])cc2)n1	.	68	.	.	71
CCCCCCCCN1C(=O)[C@@H](CC(=O)N2CCSCC2)C[C@@]2(C(=O)OC)C1=C[C@H](C1CCCC1)O[C@@H]2C	.	/	/	/	/
CC(C)COc1ccc(C(=O)N/C(=C/c2cccc([N+](=O)[O-])c2)C(=O)O)cc1	.	57	.	.	59
O=C1OCCN1C(=O)[C@H]1[C@H](c2ccc([N+](=O)[O-])cc2)C(c2ccccc2)=NN1c1ccccc1	.	78	.	.	.
CC(C)CNC(=O)OCc1cn(Cc2ccc(C(F)(F)F)cc2)nn1	.	/	/	/	/
Cc1ccc(-c2nnc(NCc3nc4ccccc4[nH]3)c3ccccc23)cc1S(=O)(=O)N1CCCCC1	.	69	.	.	.
CCOC1=C2CN(S(=O)(=O)c3ccccc3)[C@H](c3ccccc3)C[C@H]2n2c(=O)n(-c3ccccc3)c(=O)n2C1	.	80.4	.	/	.
C[C@]1(C(=O)NCc2cc(F)cc(C(F)(F)F)c2)C=C[C@@H](Cc2ccccc2)N1C(=O)c1ccccc1	.	68	.	.	.
O=C(OCc1cn(Cc2ccccc2)nn1)N1CCOCC1	.	/	/	/	/
CCn1c(=S)sc2c(=O)n(CC(=O)NC(C)CCc3ccccc3)c(C)nc21 (stereo unspecified)	.	79	.	.	74
CCOC1=C2[C@H](c3ccccc3)N(S(=O)(=O)c3ccccc3)C[C@H]2n2c(=O)n(-c3ccccc3)c(=O)n2C1	.	72.7	.	/	.
O=C1OCCN1C(=O)[C@H]1[C@H](c2ccc(F)cc2)C(c2ccccc2)=NN1c1ccccc1	.	.	.	.	/

Screening data from PubChem.
